The whole screen tested about 5,500 compounds, of which about 2,000 (36%) were called active. Another 18% or so got no clear call; they are omitted. Cut-off read from the data, not from the text of the source: active = normalized growth mostly below about 0.91 (no sharp cut-off); inconclusive = no clear call, values can overlap the other calls; inactive = mostly above about 0.92. The list shows a part of the results.
Assay: chemical genetic growth profiling, strain panel (AID 1159580);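 note: tested at 20 µM; growth read once vehicle control cultures reached saturation at 30 °C; 1 = growth at the plate median or of vehicle wells; lower values mean less growth of the strain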
Conditions: S. cerevisiae deletion strains, growth OD

Measured: normalized growth

CC1=C(C/C=C(\C)CCC[C@H](C)CCC[C@H](C)CCCC(C)C)C(=O)c2ccccc2C1=O
active: locus YDR137W, strain rgp1, hits give low values 0.772
inactive: locus YAL021C, strain ccr4, hits give low values 0.99 | locus YAL026C, strain drs2, hits give low values 0.99 | locus YAL030W, strain snc1, hits give low values 0.995 | locus YBL061C, strain skt5, hits give low values 0.997 | locus YBR009C, strain hhf1, hits give low values 0.977 | locus YBR023C, strain chs3, hits give low values 0.996 | locus YBR171W, strain sec66, hits give low values 0.993 | locus YBR231C, strain swc5, hits give low values 0.989 | locus YBR279W, strain paf1, hits give low values 0.994 | locus YCL011C, strain gbp2, hits give low values 0.977 | locus YCL016C, strain dcc1, hits give low values 0.985 | locus YCL061C, strain MRC1, hits give low values 0.987 | locus YCL069W, strain vba3, hits give low values 0.979 | locus YCR088W, strain abp1, hits give low values 1 | locus YDL005C, strain med2, hits give low values 0.965 | locus YDL040C, strain nat1, hits give low values 1 | locus YDR001C, strain nth1, hits give low values 0.993 | locus YDR069C, strain doa4, hits give low values 0.975 | locus YDR159W, strain sac3, hits give low values 0.981 | locus YDR195W, strain ref2 0.963 | locus YDR297W, strain sur2, hits give low values 0.993 | locus YDR334W, strain swr1, hits give low values 0.955 | locus YDR335W, strain msn5, hits give low values 0.99 | locus YDR392W, strain spt3, hits give low values 0.962 | locus YEL003W, strain gim4, hits give low values 0.977 | locus YEL037C, strain rad23, hits give low values 0.994 | locus YEL061C, strain CIN8 (second series), hits give low values 0.992 | locus YER015W, strain faa2, hits give low values 0.991 | locus YER016W, strain bim1, hits give low values 0.982 | locus YER111C, strain swi4, hits give low values 1 | locus YER155C, strain BEM2 (second series), hits give low values 0.993 | locus YFR010W, strain ubp6, hits give low values 0.974 | locus YGL167C, strain pmr1, hits give low values 0.989 | locus YGL173C, strain kem1, hits give low values 0.99 | locus YGL227W, strain vid30, hits give low values 0.997 | locus YGL240W, strain doc1, hits give low values 0.956 | locus YGL253W, strain hxk2, hits give low values 1 | locus YHR013C, strain ard1, hits give low values 0.975 | locus YHR027C, strain rpn1, hits give low values 0.984 | locus YHR030C, strain SLT2, hits give low values 0.986 | locus YHR079C, strain IRE1, hits give low values 0.992 | locus YHR142W, strain chs7, hits give low values 1 | locus YJL092W, strain hpr5, hits give low values 0.982 | locus YJL095W, strain BCK1 (second series), hits give low values 0.995 | locus YJL095W, strain BCK1, hits give low values 0.998 | locus YJL115W, strain asf1, hits give low values 0.968 | locus YJL129C, strain trk1, hits give low values 0.984 | locus YJL154C, strain vps35, hits give low values 0.984 | locus YJL164C, strain tpk1, hits give low values 0.974 | locus YJL166W, strain qcr8, hits give low values 1 | locus YJL187C, strain SWE1, hits give low values 0.979 | locus YJR066W, strain TOR1, hits give low values 0.943 | locus YKL160W, strain elf1, hits give low values 0.998 | locus YKR026C, strain gcn3, hits give low values 0.996 | locus YKR091W, strain srl3, hits give low values 0.985 | locus YLL001W, strain dnm1, hits give low values 0.992 | locus YLL026W, hits give low values 0.996 | locus YLL041C, strain sdh2, hits give low values 0.99 | locus YLR027C, strain aat2, hits give low values 0.992 | locus YLR113W, strain HOG1, hits give low values 0.953 | locus YLR221C, strain rsa3, hits give low values 0.981 | locus YLR258W, strain gsy2, hits give low values 0.983 | locus YLR262C, strain YPT6 (second series), hits give low values 0.899 | locus YLR320W, strain mms22, hits give low values 0.992 | locus YLR342W, strain FKS1, hits give low values 0.999 | locus YLR357W, strain rsc2, hits give low values 1 | locus YLR370C, strain arc18, hits give low values 0.99 | locus YLR384C, strain iki3, hits give low values 0.988 | locus YML120C, strain ndi1, hits give low values 0.998 | locus YMR058W, strain fet3, hits give low values 0.973 | locus YMR125W, strain sto1, hits give low values 0.978 | locus YMR129W, hits give low values 0.985 | locus YMR205C, strain PFK2, hits give low values 0.981 | locus YMR231W, strain pep5, hits give low values 0.99 | locus YNL071W, strain lat1, hits give low values 0.972 | locus YNL183C, strain NPR1, hits give low values 0.947 | locus YNL209W, strain ssb2, hits give low values 0.983 | locus YNL248C, strain rpa49, hits give low values 0.977 | locus YNL322C, strain KRE1 (second series), hits give low values 0.998 | locus YNR049C, strain mso1, hits give low values 1 | locus YOR001W, strain rrp6, hits give low values 1 | locus YOR070C, strain gyp1, hits give low values 0.988 | locus YOR080W, strain dia2, hits give low values 0.986 | locus YOR083W, strain WHI5, hits give low values 0.992 | locus YOR106W, strain vam3, hits give low values 0.964 | locus YOR231W, strain MKK1, hits give low values 0.979 | locus YOR265W, strain rbl2, hits give low values 0.985 | locus YOR270C, strain vph1, hits give low values 0.871 | locus YOR290C, strain snf2, hits give low values 0.987 | locus YPL051W, strain arl3, hits give low values 0.988 | locus YPL078C, strain atp4, hits give low values 0.996 | locus YPL106C, strain sse1, hits give low values 0.871 | locus YPL240C, strain hsp82, hits give low values 0.97 | locus YPL256C, strain CLN2, hits give low values 0.944
